Measured values taken from PubChem BioAssay.
Calls of active or inactive are those of the source. Unless noted, the rule behind the calls is not given here.

Key:
[1] = A549 cell viability effects, profiling panel, calcein-AM fluorescence, 48 h, basal (AID 1162); details: higher = more signal; note: test concentration not given here
[2] = adipocyte viability effects, profiling panel, cell-based, 3T3-L1 adipocytes, calcein-AM fluorescence, 48 h, basal (AID 1163); details: 3T3-L1 adipocytes viability, higher = more signal; note: test concentration not given here
[3] = HepG2 cell viability effects, profiling panel, calcein-AM fluorescence, 48 h, basal (AID 1164); details: higher = more signal; note: test concentration not given here
[4] = MM1S cell viability effects, profiling panel, calcein-AM fluorescence, 48 h, basal (AID 1165); details: higher = more signal;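 note: viability of MM1S multiple myeloma cells under basal unstimulated conditions; test concentration not given here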
[5] = basal RPMI8226 viability, no added stimulus, profiling panel, cell-based, calcein-AM fluorescence, 48 h, PK04 Diversity Set (AID 1166); details: RPMI8226 myeloma viability, higher = more signal;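 note: cells grown under basal conditions without added stimulus; test concentration not given here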
[6] = basal HepG2 mitochondrial membrane potential changes, profiling panel, cell-based, JC-1 fluorescence, 24 h, 100 nL compound (AID 1167); details: higher = more signal; note: test concentration not given here
[7] = basal 3T3-L1 adipocyte mitochondrial potential changes, profiling panel, cell-based, JC-1 fluorescence, 3T3-L1 adipocytes, 24 h, 100 nL compound (AID 1168); details: JC-1 mitochondrial fluorescence, higher = more signal, called active from +8 up or from −8 down; note: test concentration not given here
[8] = basal RPMI8226 mitochondrial membrane potential changes, profiling panel, cell-based, JC-1 fluorescence, 24 h, 100 nL compound (AID 1169); details: RPMI8226 myeloma, JC-1 mitochondrial potential fluorescence, higher = more signal; note: test concentration not given here
[9] = basal MM1S mitochondrial membrane potential changes, profiling panel, cell-based, JC-1 fluorescence, 24 h, 100 nL compound (AID 1170); details: higher = more signal; note: test concentration not given here
[10] = A549 lung cancer cell viability effects, profiling panel, resazurin fluorescence, 24 h, PK04 Diversity Set (AID 1171); details: higher = more signal, called active from +8 up or from −8 down; note: test concentration not given here
[11] = HepG2 liver cancer cell viability effects, profiling panel, resazurin fluorescence, 24 h, PK04 Diversity Set (AID 1172); details: higher = more signal; note: test concentration not given here
[12] = basal S. cerevisiae growth modulation, no modifier, primary screen, OD600, strain BY4716, 24 h, basal condition (AID 1173); details: OD600, 24 h, higher = more signal, called active from +8 up or from −8 down
[13] = MM1S myeloma cell viability, profiling panel, resazurin fluorescence, basal, 24 h, PK04 Diversity Set (AID 1174); details: higher = more signal, called active from +8 up or from −8 down;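 note: MM1S multiple myeloma cell line; test concentration not given here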
[14] = target: Dihydroorotate dehydrogenase (quinone), mitochondrial (Plasmodium falciparum (isolate 3D7)) (UniProt Q08210); test: PfDHODH enzyme inhibitors, primary screen, biochemical, C-terminal His tag, absorbance 600 nm (AID 1175); details: DCIP absorbance 600 nm, higher = more signal, called active from +8 up or from −8 down;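 note: recombinant parasite enzyme with a five histidine tag at its C terminus; test concentration not given here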
[15] = P. aeruginosa biofilm formation inhibitors, primary screen, strain PAO1, LB-PBS medium, absorbance 600 nm (AID 1176); note: test concentration not given here; details: P. aeruginosa PAO1 growth/biofilm, A600, 12 h; higher = more signal
[16] = S. cerevisiae RM11-1a growth modifiers, primary screen, strain RM11-1a, OD600, basal, 24 h (AID 1177); details: OD600, 24 h, higher = more signal, called active from +8 up or from −8 down;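 note: cultures grown under basal conditions with no added stressor; test concentration not given here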
[17] = E. coli acrAB mutant growth effects, primary screen, E. coli filamentation inducers, strain DRC39, OD650, 24 h (AID 1178); details: higher = more signal, called active from +8 up or from −8 down;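 note: growth measured as culture turbidity by optical density at 650 nm; test concentration not given here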
[18] = E. coli acrAB mutant growth effects, primary screen, E. coli filamentation inducers, strain DRC39, OD650, 48 h (AID 1179);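 note: screen aims at cell division blockers that make cells filament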; details: E. coli DRC39 delta-acrAB growth, higher = more signal, called active from +8 up or from −8 down
[19] = RPMI8226 myeloma cell viability, profiling panel, resazurin fluorescence, basal, 24 h, PK04 Diversity Set (AID 1180); details: higher = more signal;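 note: RPMI8826 multiple myeloma cell line at 5000 cells per well; test concentration not given here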
[20] = target: E3 ubiquitin-protein ligase XIAP (Homo sapiens) (UniProt P98170); test: XIAP binders, primary screen, biophysical, small-molecule microarray, fluorescence 635 nm (AID 1181); details: small-molecule microarray binding, higher = more signal;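 note: score merges 667 nm emission and signal to noise over triplicate slides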
Chain of E3 ubiquitin-protein ligase XIAP (Homo sapiens) (P98170 whole entry, looked up): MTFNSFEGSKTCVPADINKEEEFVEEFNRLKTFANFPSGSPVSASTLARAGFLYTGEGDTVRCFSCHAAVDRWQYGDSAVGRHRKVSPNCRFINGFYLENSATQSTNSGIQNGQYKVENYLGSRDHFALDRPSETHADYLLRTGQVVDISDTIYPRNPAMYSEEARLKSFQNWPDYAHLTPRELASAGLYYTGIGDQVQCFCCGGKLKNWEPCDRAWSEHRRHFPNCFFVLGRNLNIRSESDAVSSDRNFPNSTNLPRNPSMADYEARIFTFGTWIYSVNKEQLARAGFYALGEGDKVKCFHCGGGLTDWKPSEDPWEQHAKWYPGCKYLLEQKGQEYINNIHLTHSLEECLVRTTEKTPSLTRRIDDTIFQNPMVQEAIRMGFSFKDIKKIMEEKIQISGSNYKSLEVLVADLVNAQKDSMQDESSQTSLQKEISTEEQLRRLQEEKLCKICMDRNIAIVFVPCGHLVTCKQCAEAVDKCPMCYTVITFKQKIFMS

Chain of Dihydroorotate dehydrogenase (quinone), mitochondrial (Plasmodium falciparum (isolate 3D7)) (Q08210 whole entry, looked up): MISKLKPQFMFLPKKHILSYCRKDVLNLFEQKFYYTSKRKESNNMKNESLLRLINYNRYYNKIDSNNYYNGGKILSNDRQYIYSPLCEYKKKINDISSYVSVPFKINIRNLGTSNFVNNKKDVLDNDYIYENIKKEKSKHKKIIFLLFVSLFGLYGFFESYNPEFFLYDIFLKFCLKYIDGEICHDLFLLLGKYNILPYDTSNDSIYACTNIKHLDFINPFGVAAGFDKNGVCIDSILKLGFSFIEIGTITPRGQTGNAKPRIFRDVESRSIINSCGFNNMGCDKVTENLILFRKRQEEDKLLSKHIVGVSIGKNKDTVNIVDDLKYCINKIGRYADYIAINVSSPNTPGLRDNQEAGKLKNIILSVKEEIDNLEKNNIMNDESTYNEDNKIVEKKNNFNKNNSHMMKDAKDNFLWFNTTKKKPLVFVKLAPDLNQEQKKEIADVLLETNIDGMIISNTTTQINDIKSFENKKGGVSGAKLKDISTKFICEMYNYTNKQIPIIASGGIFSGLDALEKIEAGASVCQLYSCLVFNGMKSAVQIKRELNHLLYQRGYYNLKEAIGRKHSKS

Compound | z-score [1] | z-score [2] | z-score [3] | z-score [4] | z-score [5] | z-score [6] | z-score [7] | z-score [8] | z-score [9] | z-score [10] | z-score [11] | z-score [12] | z-score [13] | composite z-score [14] | z-score [15] | z-score [16] | z-score [17] | z-score [18] | z-score [19] | composite z-score [20]
CC(C)N1C(=O)c2ccccc2[C@](C)(C(=O)NC2CC2)[C@@H]1c1ccc(CO)cc1 | -0.778 | -0.415 | 0.176 | 0.0418 | 0.27 | 1.57 | 0.343 (inactive) | 0.747 | -0.847 | 0.688 (inactive) | 0.989 | -0.708 (inactive) | 0.192 (inactive) | -0.231 (inactive) | -0.342 (inactive) | 0.382 (inactive) | 0.783 (inactive) | 1.5 (inactive) | 0.798 | -0.0536
COc1ccc([Si](C)(C)[C@H]2[C@H](CC(=O)N3CCC[C@H]3CO)O[C@@]3(C(=O)N(Cc4cccc(N5CCC5=O)c4)c4ccccc43)[C@@H]2C)cc1 | -0.246 | 1.57 | -0.108 | -2.2 | -4.11 | 3.25 | -0.457 (inactive) | -1.14 | 0.619 | -1.2 (inactive) | -1.26 | 0.124 (inactive) | -0.616 (inactive) | -7.33 (inactive) | 0.507 (inactive) | 1.23 (inactive) | 0.791 (inactive) | 0.473 (inactive) | -0.826 | -0.152
C=C[C@H](OC)[C@@H](OC(=O)Nc1ccc(SC)cc1)c1ccc(OCCO)cc1 | -0.13 | 0.559 | 0.0758 | -0.164 | 0.609 | -2.55 | 0.734 (inactive) | -0.0748 | -0.887 | -0.139 (inactive) | -0.237 | -1.95 (inactive) | -0.895 (inactive) | -1.02 (inactive) | 0.662 (inactive) | 0.39 (inactive) | 0.0364 (inactive) | 0.0255 (inactive) | -0.204 | -0.0559
CCCC[C@@H]1C[C@H]1[C@@H](NC(=O)c1ccco1)c1ccccc1 | -2.22 | -0.252 | -2.22 | -3.27 | -4.74 | -3.6 | -1.27 (inactive) | -0.759 | -2.24 | 2.55 (inactive) | 1.39 | -3.05 (inactive) | 0.757 (inactive) | -1.19 (inactive) | -0.195 (inactive) | 0.586 (inactive) | -0.9 (inactive) | -0.569 (inactive) | 0.0092 | 0.171
O=C1O[C@@H](c2ccccc2)[C@@H](c2ccccc2)N2[C@@H](c3ccc(O)cc3)[C@]3(C(=O)Nc4ccc(C#CCCO)cc43)[C@@H](C(=O)N3CCCCCCC3)[C@H]12 | 0.498 | 0.93 | -0.284 | 0.59 | -1.24 | -1.06 | -0.585 (inactive) | -0.185 | 0.129 | 0.254 (inactive) | -0.348 | 0.176 (inactive) | -0.161 (inactive) | 1.29 (inactive) | 1.01 (inactive) | 0.524 (inactive) | 0.0109 (inactive) | -0.787 (inactive) | -0.53 | 0.567
COCCCNC(=O)[C@]1(Cc2ccccc2N=[N+]=[N-])N=C(c2ccc(OCCCO)cc2)O[C@@H]1c1ccccc1CN=[N+]=[N-] | -1.02 | 1.63 | -1.77 | -2.98 | -4.11 | 1.46 | -0.683 (inactive) | -1.2 | -0.495 | -1.2 (inactive) | -0.412 | 0.0634 (inactive) | -2.16 (inactive) | 0.0785 (inactive) | 1.83 (inactive) | -0.22 (inactive) | 2.79 (inactive) | 0.499 (inactive) | -2.01 | 0.283
[N-]=[N+]=Nc1ccccc1[C@@H]1OC(c2ccc(OCCCO)cc2)=N[C@]1(CCS(=O)(=O)c1ccccc1)C(=O)O | 0.926 | -0.149 | 0.846 | -0.57 | -1.47 | -3.18 | -1.07 (inactive) | -0.373 | -1.17 | 0.343 (inactive) | 0.97 | -0.14 (inactive) | -0.3 (inactive) | -23.4 (active) | -0.884 (inactive) | 0.82 (inactive) | 0.277 (inactive) | 0.82 (inactive) | 0.205 | 0.125
C=CCN1Cc2ccccc2C[C@@]2(COC(c3ccc(OCCCO)cc3)=N2)C1=O | 0.386 | 0.72 | 0.741 | -3.59 | -2.52 | 1.32 | 0.94 (inactive) | -0.988 | -2.19 | -1.56 (inactive) | 0.344 | -2.27 (inactive) | -8.12 (active) | -0.993 (inactive) | -0.127 (inactive) | 1.04 (inactive) | 1.32 (inactive) | 1.14 (inactive) | -4.61 | 0.236
COCC1=C([C@H](O)CCc2ccccc2)[C@H](CO)[C@@H]2C(=O)N(Cc3ccccc3)C(=O)[C@@H]2C1 | 0.883 | 0.709 | 0.984 | 0.418 | 0.438 | 0.592 | 0.424 (inactive) | 0.469 | -1.37 | 0.859 (inactive) | -0.062 | -1.55 (inactive) | 0.0871 (inactive) | -1.91 (inactive) | -0.295 (inactive) | 0.723 (inactive) | 1.09 (inactive) | 0.738 (inactive) | 0.449 | -0.031
O=C1O[C@@H](c2ccccc2)[C@@H](c2ccccc2)N2[C@@H](c3ccc(O)cc3)[C@]3(C(=O)Nc4ccccc43)[C@@H](C(=O)NC[C@H](O)c3ccccc3)[C@H]12 | 0.0061 | 0.874 | -0.121 | -0.0487 | -1.08 | -1.5 | -0.377 (inactive) | -0.774 | 0.32 | 0.314 (inactive) | 1.42 | -0.882 (inactive) | 0.616 (inactive) | 0.609 (inactive) | -0.489 (inactive) | 0.0813 (inactive) | 0.389 (inactive) | -0.163 (inactive) | -0.273 | 0.272
C=CCOC(=O)[C@@H]1[C@H]2C(=O)O[C@H](c3ccccc3)[C@H](c3ccccc3)N2[C@H](c2ccc(OCCOC(=O)[C@H]3C[C@H]4C(=O)N[C@@H](CC(C)C)C(=O)N4[C@H]3c3cccc(OCCO)c3)cc2)[C@@]12C(=O)Nc1ccc(I)cc12 | 0.704 | 1.54 | -0.533 | -0.727 | -1.34 | -1.91 | 1.59 (inactive) | -0.946 | -1.2 | -0.304 (inactive) | -0.525 | -0.195 (inactive) | -0.77 (inactive) | 1.64 (inactive) | 3.38 (inactive) | 1.58 (inactive) | -0.111 (inactive) | -1.14 (inactive) | -0.747 | -0.0876
COCCOC(=O)N1C(=O)[C@@]2(c3cc(C#Cc4ccc(OC)cc4)ccc31)[C@H](c1ccc(O)cc1)N1[C@H](c3ccccc3)[C@H](c3ccccc3)OC(=O)[C@H]1[C@@H]2C(=O)N1CCN(c2ncccn2)CC1 | -0.514 | 0.546 | -0.0225 | -0.305 | -1.12 | -0.445 | 2.33 (inactive) | -0.525 | -0.339 | 0.484 (inactive) | 0.202 | 1.03 (inactive) | 0.292 (inactive) | 0.0094 (inactive) | 0.173 (inactive) | 1.75 (inactive) | 0.307 (inactive) | -0.0695 (inactive) | 0.138 | -0.224
C=CCN1C(=O)[C@]2(COC(c3ccc(OCCCO)cc3)=N2)Cc2ccccc21 | 0.78 | 1.94 | 0.641 | -1.22 | -0.326 | 0.53 | 0.625 (inactive) | -0.808 | -0.599 | -0.183 (inactive) | 0.653 | -1.8 (inactive) | -0.99 (inactive) | -1.5 (inactive) | 0.286 (inactive) | -0.675 (inactive) | 0.695 (inactive) | 1.54 (inactive) | -0.126 | 0.0933
CCCC[C@H]1OB(O)C[C@H]2C1=C(C)Cn1c(=O)n(-c3ccccc3)c(=O)n12 | 0.673 | 0.465 | 0.173 | -0.337 | -0.108 | 0.546 | 0.299 (inactive) | -0.903 | -0.503 | 0.0548 (inactive) | 0.916 | 0.422 (inactive) | -0.441 (inactive) | -0.0299 (inactive) | -0.638 (inactive) | 0.218 (inactive) | -0.13 (inactive) | -0.605 (inactive) | 0.191 | -0.0599
C=CCC(OC(C)=O)[C@@H]1[C@@H](N(Cc2ccc(-c3cccc(C(F)(F)F)c3)o2)C(=O)c2ccc(C)cc2)c2cc(OCCCO)ccc2N1C(=O)c1ccc2ccccc2n1 (stereo not given in full) | 1.03 | 0.27 | 1.91 | -0.0472 | -0.526 | 2.67 | -0.351 (inactive) | 0.962 | -0.165 | 0.16 (inactive) | 0.347 | -0.304 (inactive) | 0.0003 (inactive) | -1.35 (inactive) | -0.325 (inactive) | -0.0057 (inactive) | -0.379 (inactive) | 0.317 (inactive) | -0.37 | 0.265
Cc1ccc(N2C(=O)c3ccccc3[C@](C)(C(=O)NCCN3CCOCC3)[C@@H]2c2ccc(CO)cc2)nc1 | -0.68 | 0.994 | -0.808 | 0.839 | -1.49 | 0.144 | -0.674 (inactive) | -0.628 | 0.0375 | 0.667 (inactive) | -0.946 | -0.574 (inactive) | 0.438 (inactive) | 0.255 (inactive) | 0.31 (inactive) | 0.548 (inactive) | -0.0943 (inactive) | -0.126 (inactive) | 0.274 | 0.086
